Wee1 stabilizer: Wee1 degradation inhibitors, primary screen, cell-based, HeLa, Wee1K328M-luciferase, luminescence; Wee1-like protein kinase (Homo sapiens), P30291; reporter increase, % at 5 µM; HeLa Luc-Wee1K328M stability; 100% = proteasome inhibitor MG132 effect; hit rate 1.2% among 220,000;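 active means activation above the mean of all tested compounds plus 3 SD, set per screening run, cut at about 8.8% in these data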;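 further: cells exposed to compound for 20 h before luminescence read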
Target sequence (P30291 whole entry K328M): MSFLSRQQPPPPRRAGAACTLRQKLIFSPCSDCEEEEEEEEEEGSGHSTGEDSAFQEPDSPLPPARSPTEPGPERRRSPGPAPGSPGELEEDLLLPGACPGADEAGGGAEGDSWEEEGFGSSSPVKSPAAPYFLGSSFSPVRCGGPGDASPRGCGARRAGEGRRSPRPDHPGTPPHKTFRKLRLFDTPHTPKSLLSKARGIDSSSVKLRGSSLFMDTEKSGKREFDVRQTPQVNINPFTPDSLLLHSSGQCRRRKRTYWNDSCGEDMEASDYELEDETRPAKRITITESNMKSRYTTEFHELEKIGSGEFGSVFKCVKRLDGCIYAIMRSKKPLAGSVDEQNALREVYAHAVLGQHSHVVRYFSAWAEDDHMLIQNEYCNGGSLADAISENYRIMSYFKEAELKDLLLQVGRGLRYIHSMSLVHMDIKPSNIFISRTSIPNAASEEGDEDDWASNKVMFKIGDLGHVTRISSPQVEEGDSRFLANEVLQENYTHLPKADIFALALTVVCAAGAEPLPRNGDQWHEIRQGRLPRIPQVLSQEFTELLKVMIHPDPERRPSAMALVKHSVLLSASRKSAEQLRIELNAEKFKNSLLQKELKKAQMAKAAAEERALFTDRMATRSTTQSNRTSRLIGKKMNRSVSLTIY
Hsp70 act: Hsp70 transcriptional activators, primary screen, cell-based, HeLa, Hsp70 promoter luciferase, luminescence, 10 µM; HeLa Hsp70 promoter luciferase reporter; scaled: vehicle 0, proteasome-inhibitor control 100%; activation, % at 10 µM; hit rate 0.04% among 200,000; AID 1203, 2008;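 active means activation above the mean across all tested compounds plus 3 SD, cutoff set per campaign, cut at about 5.5% in these data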
NF-kB neuron act: activators of NF-kB expression in neurons, primary screen, cell-based, HTS; AID 1239, 2008; hit rate 1.6% among 190,000; human neuronal cells, NF-kB reporter expression; stronger effect = higher value; fold change at 12.5 µM; in the data active means fold change above about 3.3
APP 5'UTR act: activators of APP 5'UTR luciferase reporter, primary screen, SH-SY5Y cells | hit rate 1% among 190,000 | SH-SY5Y APP 5'UTR luciferase reporter, luminescence; zero percent = DMSO vehicle wells | activation, % at 2 µM;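 active means activation above a set limit, based on mean plus 3 SD of controls, cut at about 140% in these data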
APP 5UTR inh: inhibitors of APP translation via 5'UTR reporter, primary screen, APP 5'UTR luciferase, SH-SY5Y cells | SH-SY5Y APP 5'UTR-luciferase reporter, luminescence | AID 1285, 2008 | hit rate 0.82% among 190,000 | inhibition, % at 2 µM;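 active means inhibition above a set limit, derived from the sample mean plus 3 SD, cut at about 45% in these data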
STAT1 activator: STAT1 signaling activators, primary screen, cell-based, HTS, luciferase reporter | hit rate 2.6% among 200,000 | activation (% of control), % at 5.5 µM | NIH 3T3 STAT1-luciferase reporter, IFN-gamma, luminescence; 100% = IFN-gamma alone, no compound | AID 932, 2007;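 active means activation above the screen-wide mean activation plus 3 SD, cut at about 130% in these data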
Numbers stand for hits. Shown are actives, neighbours in structure and some others; about 4.8% of the full set was active somewhere.

COc1cccc(C(=O)Nc2ccc(C(F)(F)F)n(C)c2=O)c1 was read as Wee1 stabilizer inactive, Hsp70 act inactive, NF-kB neuron act inactive, APP 5'UTR act 136, APP 5UTR inh inactive and STAT1 activator inactive.
Screening CC(C(=O)NCCS(=O)(=O)c1ccc(Cl)cc1)S(=O)(=O)c1ccccc1 (configuration not stated) returned Wee1 stabilizer inactive, Hsp70 act inactive, NF-kB neuron act inactive, APP 5'UTR act inactive, APP 5UTR inh inactive and STAT1 activator inactive.
For COc1cccc(C2CC(c3cccs3)=NN2C(=O)CSc2nc3c(cnn3-c3ccc(F)cc3)c(=O)[nH]2)c1OC (configuration not stated) the results were Wee1 stabilizer inactive, Hsp70 act inactive, NF-kB neuron act inactive, APP 5'UTR act inactive, APP 5UTR inh 55.1 and STAT1 activator inactive.
CSc1ccccc1C(=O)NC1CCCCC1 was read as Wee1 stabilizer inactive, Hsp70 act inactive, NF-kB neuron act inactive, APP 5'UTR act inactive, APP 5UTR inh inactive and STAT1 activator inactive.
Cc1cc(C)c2c(n1)SCC(=O)N2CC(=O)NCCC1=CCCCC1 was read as Wee1 stabilizer inactive, Hsp70 act inactive, NF-kB neuron act inactive, APP 5'UTR act inactive, APP 5UTR inh inactive and STAT1 activator inactive.
`CCCC(=O)n1nc(-c2ccc(C)cc2)nc1NCc1ccco1` gave Wee1 stabilizer 10.2, Hsp70 act inactive, NF-kB neuron act inactive, APP 5'UTR act inactive, APP 5UTR inh inactive and STAT1 activator inactive.
`C#Cc1ccc([C@@H]2C=C(C(=O)N3CCN(Cc4ccccc4)CC3)O[C@H](OCC)[C@H]2CCCO)cc1` gave Wee1 stabilizer inactive, Hsp70 act inactive, NF-kB neuron act inactive, APP 5'UTR act inactive, APP 5UTR inh inactive and STAT1 activator inactive.
For COc1ccc(-c2nnc3ccc(SCC(=O)Nc4nc5ccc(C)cc5s4)nn23)cc1OC the results were Wee1 stabilizer inactive, Hsp70 act inactive, NF-kB neuron act inactive, APP 5'UTR act inactive, APP 5UTR inh inactive and STAT1 activator inactive.
Screening Cc1ccc(C(=O)Nc2cc([N+](=O)[O-])ccc2F)s1 returned Wee1 stabilizer inactive, Hsp70 act inactive, NF-kB neuron act inactive, APP 5'UTR act inactive, APP 5UTR inh inactive and STAT1 activator inactive.
For COc1ccccc1-c1nnc2sc(-c3ccc(N(C)C)cc3)nn12 the results were Wee1 stabilizer inactive, Hsp70 act inactive, NF-kB neuron act inactive, APP 5'UTR act inactive, APP 5UTR inh 97 and STAT1 activator inactive.
Screening O=C(Nc1ccccc1O)c1c(O)c2c([nH]c1=O)CCCC2 returned Wee1 stabilizer inactive, Hsp70 act inactive, NF-kB neuron act 4.5, APP 5'UTR act inactive, APP 5UTR inh inactive and STAT1 activator inactive.
`Cc1cc(/C=C2\SC(=S)NC2=O)c(C)n1-c1cccc(O)c1` gave Wee1 stabilizer inactive.
Screening c1ccc(-c2cn3c(n2)SCC3)cc1 returned Wee1 stabilizer inactive, Hsp70 act inactive, NF-kB neuron act inactive, APP 5'UTR act inactive, APP 5UTR inh inactive and STAT1 activator inactive.
O=C1NCCN/C1=C\C(=O)c1ccccc1 was read as Wee1 stabilizer inactive, Hsp70 act inactive, NF-kB neuron act inactive, APP 5'UTR act inactive, APP 5UTR inh 74 and STAT1 activator inactive.
For COc1ccc(-c2cn3cc(Br)cnc3n2)cc1 the results were Wee1 stabilizer inactive, Hsp70 act inactive, NF-kB neuron act inactive, APP 5'UTR act inactive, APP 5UTR inh inactive and STAT1 activator 135.
Screening COc1ccc(NC(=S)Nc2ccc(OC)cc2OC)c(OC)c1 returned Wee1 stabilizer inactive, Hsp70 act inactive, NF-kB neuron act inactive, APP 5'UTR act inactive, APP 5UTR inh inactive and STAT1 activator inactive.
For Cc1cc(N2CCCC2)ccc1/C=C1\NC(=S)N(C)C1=O the results were Wee1 stabilizer inactive, Hsp70 act inactive, NF-kB neuron act inactive, APP 5'UTR act inactive, APP 5UTR inh inactive and STAT1 activator 129.
